Compound activity as filed in PubChem BioAssay.
Only some compounds are listed: those with a hit (about 0.39% of all), similar ones and a draw of the others.
Apoferritin bind – candidate novel general anesthetic via apoferritin binding; P02791; apoferritin/1-aminoanthracene competitive binding, fluorescence; Potency, µM (titrated, usually from 77.5 µM), for inactives: top-dose activity change, negative = displacement, hits mostly inhibitors; hit rate 0.074% among 350,000; note: potency is the fitted concentration of half-maximal effect; % is set by controls: 0 for no effect and ±100 for the full control effect; nearly all actives have a fitted effect of over 20% in size
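In PBS, apoferritin at 10 uM is loaded with 1-AMA from a 50% saturated solution. After 10 min of compound exposure at ambient temperature, reduced 535 nm fluorescence indicates probe displacement.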
Mm-Cpn inhibitor – inhibitors of Methanococcus maripaludis chaperonin TRiC (MmCpn); hit rate 0.031% among 330,000; purified Mm-Cpn ATPase, ADP Transcreener TR-FRET; Potency, µM (series often up to 76.9 µM), for inactives: top-dose activity, negative = inhibition, most hits filed as inhibitors; AID 504842; note: potency is the fitted concentration of half-maximal effect; % is set by controls: 0 for no effect and ±100 for the full control effect; nearly all actives have a fitted effect of over 80% in size
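Eu-cryptate anti-ADP/ADP-d2 competition gives a ratio inversely related to ADP. Enzyme at 25 nM was pre-exposed to compound for 10 min, then given 10 uM ATP for 30 min, 37°C throughout.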
CCT chaperon mod – cytosolic chaperonin activity modulation | purified chaperonin ATPase assay, HTRF ADP detection, 30 min | activity change, % (no concentration beside the values), hits read low | hit rate 0.3% among 360,000 | AID 651819; in the data active = activity change below about -30%; note: % is set by controls: 0 for no effect and ±100 for the full control effect
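First, chaperonin was dispensed at 40 nM or 20 nM final depending on batch activity. Next, compounds were pinned at 76 uM and ATP added at 10 uM. After 30 min at 37 °C, ADP detection reagents ran 30 min at ambient temperature.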
ERG-DNA inh – ERG Ets/DNA interaction inhibition | P11308 | fluorescence polarization, His-ERG Ets domain / labelled DNA | Potency, µM (top dose mostly 76.9 µM), without a hit: top-dose FP activity, negative = inhibition, usual class: inhibitors | hit rate 0.028% among 370,000 | AID 624246; active = well fitted inhibition curve with a large enough effect in the polarisation, with a control signal flat; inconclusive = small, poorly fitted or top-dose-only effect, or effect the other way, or a change in a side signal; inactive = no such curve, though single readings can be large or run the other way; the % refers to the polarisation;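 note: polarization taken with two DNA probes labelled with fluorescein and Texas red; potency is the fitted concentration of half-maximal effect; % of control where 0% means no effect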
Target sequence (P11308 whole entry, looked up, the tested form may be a part): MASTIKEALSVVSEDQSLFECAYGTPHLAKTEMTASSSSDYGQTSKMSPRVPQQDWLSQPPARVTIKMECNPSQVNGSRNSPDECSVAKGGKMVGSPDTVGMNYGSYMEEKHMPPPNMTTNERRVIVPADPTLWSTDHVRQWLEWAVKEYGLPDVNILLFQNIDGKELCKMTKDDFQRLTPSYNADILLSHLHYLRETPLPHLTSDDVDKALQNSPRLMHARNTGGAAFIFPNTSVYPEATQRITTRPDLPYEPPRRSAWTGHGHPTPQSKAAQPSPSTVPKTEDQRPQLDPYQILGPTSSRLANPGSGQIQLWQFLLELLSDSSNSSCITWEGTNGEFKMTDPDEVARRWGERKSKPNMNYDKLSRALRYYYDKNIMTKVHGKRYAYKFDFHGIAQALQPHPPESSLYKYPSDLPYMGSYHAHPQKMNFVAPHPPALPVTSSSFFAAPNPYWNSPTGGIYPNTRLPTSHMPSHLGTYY
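His-tagged ERG Ets domain (1 uM in the protein solution; 300mM KCl, 50mM Tris-HCl, 1mM EDTA, 1mM DTT, pH 7.5) received compound, then a probe mix of 5 nM fluorescein-DNA and 100nM Texas-615-DNA. Fluorescence polarization was read for both dyes.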
* = called active by the depositor; ? = inconclusive; . = no result given. Unless noted, calls come from the whole dose curve; as a rule, active = well fitted curve in the direction sought with a large enough effect; inconclusive = small, poorly fitted or top-dose-only effect, or another doubt; inactive = no such curve, though single readings can be large; an effect the other way counts as inactive or inconclusive.

SMILES | Apoferritin bind | Mm-Cpn inhibitor | CCT chaperon mod | ERG-DNA inh
CCc1ccc(CNC(=O)c2ccc3c(c2)nc2n3CCOC2)cc1 | 53.5% | . | . | 10.2%
O=C(O)COc1ccc(C(=O)c2cccs2)c(Cl)c1Cl | -13.4% | . | . | .
Cc1ccc(OCCCN2C(=O)C(=O)c3cccc(C)c32)cc1 | ? | 0.4% | -1.4 | -8.3%
NC(c1ccccc1)c1ccncc1 (configuration not stated) | -1.0% | 1.6% | -42.6* | -5.5%
O=C(Nc1ccc(-c2noc(CCc3ccccc3)n2)cc1)c1ccco1 | -8.7% | -3.5% | -55.8* | 1.9%
O=S(=O)(c1cccc(-c2nnco2)c1)N1CCCC1 | -0.2% | -1.3% | 2.3 | -1.5%
CCOc1c(Cl)cc(CNc2ccc3[nH]c(=O)[nH]c3c2)cc1OC | -6.3% | . | . | 23.2%
COc1ccc(OC)c(CNC(=O)c2ccc3c(c2)c(C)c(C)n3Cc2ccc(Cl)cc2)c1 | 48.8% | . | . | -2.1%
O=C(CSc1nnc(CNC(=O)c2ccco2)o1)Nc1ccc(OC(F)(F)F)cc1 | -11.9% | -1.5% | -47.3* | 8.8%
COC(=O)c1sccc1NC(=O)c1ccc(C)cc1 | 7.0% | -2.7% | -0.7 | -7.5%
CCOc1ccccc1-c1nnc2n1N=C(c1ccccc1OC)CS2 | -12.2% | . | . | .
CCC(NS(=O)(=O)c1cn(C)nc1C)c1ccccc1 (configuration not stated) | -3.8% | 3.4% | -30.9* | 6.8%
